# Results: the supplement of paper PMC10849652
# The full data set covers some 7,900 targets. This sample favours those with a hit. About 0.6% of all pairs of compound and target were hits. Unmarked numbers belong to inactive results.
# Legend:
# Assay in all cases: log2 fold change, soluble protein after heating vs DMSO (PISA); higher = thermal stabilisation; K562 cells, 10 uM, 30 min; active = over 0.2 and 3.5 SD of the protein, either way, in both replicates (recomputed)
# [1] = compound: CC1=C(C=C(C=C1)NC(=O)C2=CC(=CC=C2)C(C)(C)C#N)NC3=CC4=C(C=C3)N=CN(C4=O)C
# Method in brief: (§1)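 Quantification of soluble protein used TMTpro 16plex LC-MS/MS, with channel sums equalised. Samples were the supernatant after 21,000xg for 90 min of pooled aliquots from K562 cells (2×10^6 cells/mL) treated with 10 μM compound for 30 min, heated for 3 min over 48°C-58°C, and extracted in PBS with 0.5% NP-40 at 4°C. Values, from duplicates, describe thermal stability against control samples on a log2 fold-change scale.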
# [2] = compound: CC1=C(C=C(C=C1)NC(=O)C2=CC(=CC=C2)N(C)C)NC(=O)C3=CC=C(C=C3)O
# Method in brief: as §1
# [3] = compound: CC1=CC=C(C=C1)SC2=C3C=C(SC3=CN=C2)C(=O)N
# Method in brief: as §1
# [4] = compound: CC1=NC(=CC=C1)C2=C(N=C(N2)C(C)(C)C)C3=CC4=NC=CN=C4C=C3
# Method in brief: as §1
# Nexturastat A = compound: CCCCN(Cc1ccc(C(=O)NO)cc1)C(=O)Nc1ccccc1 [Nexturastat A]
# Method in brief: as §1
# vemurafenib = compound: CCCS(=O)(=O)Nc1ccc(F)c(C(=O)c2c[nH]c3ncc(-c4ccc(Cl)cc4)cc23)c1F [vemurafenib]
# Method in brief: as §1
# [5] = compound: CCCS(=O)(=O)Nc1ccc(F)c(C(=O)c2c[nH]c3ncc(Cl)cc23)c1F
# Method in brief: as §1
# [6] = compound: CCCc1cc(C)[nH]c(=O)c1CNC(=O)c1cc(-c2ccnc(N3CCN(C)CC3)c2)cc2c1cnn2C(C)C
# Method in brief: as §1
# givinostat = compound: CCN(CC)Cc1ccc2cc(COC(=O)Nc3ccc(C(=O)NO)cc3)ccc2c1 [givinostat]
# Method in brief: as §1
# barasertib = compound: CCN(CCCOc1ccc2c(Nc3cc(CC(=O)Nc4cccc(F)c4)[nH]n3)ncnc2c1)CCOP(=O)(O)O [barasertib]
# Method in brief: as §1
# [7] = compound: CC[C@@H]1C(=O)N(C)c2cnc(Nc3ccc(C(=O)NC4CCN(C)CC4)cc3OC)nc2N1C1CCCC1
# Method in brief: as §1
# volasertib = compound: CC[C@@H]1C(=O)N(C)c2cnc(Nc3ccc(C(=O)N[C@H]4CC[C@H](N5CCN(CC6CC6)CC5)CC4)cc3OC)nc2N1C(C)C [volasertib]
# Method in brief: as §1
# [8] = compound: CC[C@H](C)N1C=C(C2=C(C=C(C=C21)C3=CN=C(C=C3)N4CCNCC4)C(=O)NCC5=C(C=C(NC5=O)C)C)C
# Method in brief: as §1
# epoxomicin = compound: CC[C@H](C)[C@@H](C(=O)N[C@@H]([C@@H](C)O)C(=O)N[C@@H](CC(C)C)C(=O)[C@]1(CO1)C)NC(=O)[C@H]([C@@H](C)CC)N(C)C(=O)C [epoxomicin]
# Method in brief: as §1
# [9] = compound: CCn1c(C(=O)N(C2CC2)C2CC2)cc2c3c(ncn3C)c(Nc3cc(C)n(C)n3)nc21
# Method in brief: as §1
# [10] = compound: CCn1cc(-c2ccnc3[nH]c(-c4cccc(CN(C)C)c4)cc23)c(-c2ccc(NC(=O)N(C)C)cc2)n1
# Method in brief: as §1
# [11] = compound: CN(C)CC(=O)Nc1ccc2[nH]c(=O)c3ccccc3c2c1
# Method in brief: as §1
# rosiglitazone = compound: CN(CCOC1=CC=C(C=C1)C[C@H]2C(=O)NC(=O)S2)C3=CC=CC=N3 (racemic) [rosiglitazone]
# Method in brief: as §1
# [12] = compound: CN1C2=C(C3=C1C(=O)N(N=C3)CC4=CC(=CC=C4)N)SC(=C2)S(=O)C
# Method in brief: as §1
# [13] = compound: CN1CCC(CNc2ccc3ncc(-c4cccc(OC(F)(F)F)c4)n3n2)CC1
# Method in brief: as §1
# Chain of UniProt Q9NWZ3 (Q9NWZ3 whole entry, looked up): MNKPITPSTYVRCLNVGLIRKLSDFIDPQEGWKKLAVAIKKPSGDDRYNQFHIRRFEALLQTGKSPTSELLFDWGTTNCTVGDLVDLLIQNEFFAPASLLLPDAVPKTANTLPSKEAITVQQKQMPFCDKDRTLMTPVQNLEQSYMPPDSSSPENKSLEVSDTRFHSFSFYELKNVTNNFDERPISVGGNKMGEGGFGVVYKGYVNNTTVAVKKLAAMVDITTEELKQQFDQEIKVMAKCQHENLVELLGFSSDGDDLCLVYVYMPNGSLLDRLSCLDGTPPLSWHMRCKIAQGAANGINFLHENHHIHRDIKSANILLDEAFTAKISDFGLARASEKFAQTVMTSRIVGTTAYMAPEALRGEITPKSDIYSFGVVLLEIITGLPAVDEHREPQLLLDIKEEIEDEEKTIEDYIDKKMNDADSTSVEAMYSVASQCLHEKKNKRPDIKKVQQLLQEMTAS
# Chain of UniProt Q96G25 (Q96G25 whole entry, looked up): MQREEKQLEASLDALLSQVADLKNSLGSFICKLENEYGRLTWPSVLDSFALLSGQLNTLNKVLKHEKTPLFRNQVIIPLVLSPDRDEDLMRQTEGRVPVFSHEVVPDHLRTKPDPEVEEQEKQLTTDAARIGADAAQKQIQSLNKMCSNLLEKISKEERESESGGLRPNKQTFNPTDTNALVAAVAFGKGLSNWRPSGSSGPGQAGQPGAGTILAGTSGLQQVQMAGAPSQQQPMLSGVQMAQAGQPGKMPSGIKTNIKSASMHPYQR
# Chain of UniProt Q13257 (Q13257 whole entry, looked up): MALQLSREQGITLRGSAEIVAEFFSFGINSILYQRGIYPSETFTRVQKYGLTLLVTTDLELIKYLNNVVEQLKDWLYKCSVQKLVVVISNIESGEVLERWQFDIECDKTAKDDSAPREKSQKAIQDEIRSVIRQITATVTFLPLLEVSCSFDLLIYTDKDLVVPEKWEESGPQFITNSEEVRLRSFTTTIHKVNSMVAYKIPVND
# Chain of UniProt P18065 (P18065 whole entry, looked up): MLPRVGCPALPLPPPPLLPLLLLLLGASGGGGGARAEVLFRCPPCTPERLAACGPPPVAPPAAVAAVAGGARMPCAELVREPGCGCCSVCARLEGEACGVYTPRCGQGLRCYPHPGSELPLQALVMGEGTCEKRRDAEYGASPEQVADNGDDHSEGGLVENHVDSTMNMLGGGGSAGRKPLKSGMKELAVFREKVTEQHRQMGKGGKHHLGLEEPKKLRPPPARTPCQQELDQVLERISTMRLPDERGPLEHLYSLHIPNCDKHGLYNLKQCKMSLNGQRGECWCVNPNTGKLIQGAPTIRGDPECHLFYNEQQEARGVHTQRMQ
# Chain of UniProt P01116 (P01116 whole entry, looked up): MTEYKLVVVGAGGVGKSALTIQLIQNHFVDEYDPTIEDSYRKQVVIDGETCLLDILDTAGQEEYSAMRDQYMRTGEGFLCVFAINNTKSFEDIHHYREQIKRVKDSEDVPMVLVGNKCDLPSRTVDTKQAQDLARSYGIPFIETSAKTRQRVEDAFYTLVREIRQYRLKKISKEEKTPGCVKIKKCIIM
# Chain of UniProt Q9C0E8 (Q9C0E8 whole entry, looked up): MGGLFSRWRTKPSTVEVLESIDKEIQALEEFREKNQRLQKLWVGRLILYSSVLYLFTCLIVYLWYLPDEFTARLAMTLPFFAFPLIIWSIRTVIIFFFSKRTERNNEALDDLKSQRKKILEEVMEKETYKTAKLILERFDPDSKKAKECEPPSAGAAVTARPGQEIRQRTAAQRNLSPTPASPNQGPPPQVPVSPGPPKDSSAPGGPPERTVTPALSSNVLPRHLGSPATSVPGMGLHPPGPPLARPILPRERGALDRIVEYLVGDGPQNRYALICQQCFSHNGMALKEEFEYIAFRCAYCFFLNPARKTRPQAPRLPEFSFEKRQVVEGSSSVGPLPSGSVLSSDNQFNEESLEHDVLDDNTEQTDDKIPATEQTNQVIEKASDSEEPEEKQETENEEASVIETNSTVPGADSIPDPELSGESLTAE
# Chain of UniProt P22692 (P22692 whole entry, looked up): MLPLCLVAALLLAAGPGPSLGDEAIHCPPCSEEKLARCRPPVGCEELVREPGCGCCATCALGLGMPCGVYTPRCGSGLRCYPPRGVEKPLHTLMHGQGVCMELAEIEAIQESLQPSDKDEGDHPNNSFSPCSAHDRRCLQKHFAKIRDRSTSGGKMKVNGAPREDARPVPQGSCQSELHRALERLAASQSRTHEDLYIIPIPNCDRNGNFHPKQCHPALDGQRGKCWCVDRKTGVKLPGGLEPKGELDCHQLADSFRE
# Chain of UniProt Q9H1H9 (Q9H1H9 whole entry, looked up): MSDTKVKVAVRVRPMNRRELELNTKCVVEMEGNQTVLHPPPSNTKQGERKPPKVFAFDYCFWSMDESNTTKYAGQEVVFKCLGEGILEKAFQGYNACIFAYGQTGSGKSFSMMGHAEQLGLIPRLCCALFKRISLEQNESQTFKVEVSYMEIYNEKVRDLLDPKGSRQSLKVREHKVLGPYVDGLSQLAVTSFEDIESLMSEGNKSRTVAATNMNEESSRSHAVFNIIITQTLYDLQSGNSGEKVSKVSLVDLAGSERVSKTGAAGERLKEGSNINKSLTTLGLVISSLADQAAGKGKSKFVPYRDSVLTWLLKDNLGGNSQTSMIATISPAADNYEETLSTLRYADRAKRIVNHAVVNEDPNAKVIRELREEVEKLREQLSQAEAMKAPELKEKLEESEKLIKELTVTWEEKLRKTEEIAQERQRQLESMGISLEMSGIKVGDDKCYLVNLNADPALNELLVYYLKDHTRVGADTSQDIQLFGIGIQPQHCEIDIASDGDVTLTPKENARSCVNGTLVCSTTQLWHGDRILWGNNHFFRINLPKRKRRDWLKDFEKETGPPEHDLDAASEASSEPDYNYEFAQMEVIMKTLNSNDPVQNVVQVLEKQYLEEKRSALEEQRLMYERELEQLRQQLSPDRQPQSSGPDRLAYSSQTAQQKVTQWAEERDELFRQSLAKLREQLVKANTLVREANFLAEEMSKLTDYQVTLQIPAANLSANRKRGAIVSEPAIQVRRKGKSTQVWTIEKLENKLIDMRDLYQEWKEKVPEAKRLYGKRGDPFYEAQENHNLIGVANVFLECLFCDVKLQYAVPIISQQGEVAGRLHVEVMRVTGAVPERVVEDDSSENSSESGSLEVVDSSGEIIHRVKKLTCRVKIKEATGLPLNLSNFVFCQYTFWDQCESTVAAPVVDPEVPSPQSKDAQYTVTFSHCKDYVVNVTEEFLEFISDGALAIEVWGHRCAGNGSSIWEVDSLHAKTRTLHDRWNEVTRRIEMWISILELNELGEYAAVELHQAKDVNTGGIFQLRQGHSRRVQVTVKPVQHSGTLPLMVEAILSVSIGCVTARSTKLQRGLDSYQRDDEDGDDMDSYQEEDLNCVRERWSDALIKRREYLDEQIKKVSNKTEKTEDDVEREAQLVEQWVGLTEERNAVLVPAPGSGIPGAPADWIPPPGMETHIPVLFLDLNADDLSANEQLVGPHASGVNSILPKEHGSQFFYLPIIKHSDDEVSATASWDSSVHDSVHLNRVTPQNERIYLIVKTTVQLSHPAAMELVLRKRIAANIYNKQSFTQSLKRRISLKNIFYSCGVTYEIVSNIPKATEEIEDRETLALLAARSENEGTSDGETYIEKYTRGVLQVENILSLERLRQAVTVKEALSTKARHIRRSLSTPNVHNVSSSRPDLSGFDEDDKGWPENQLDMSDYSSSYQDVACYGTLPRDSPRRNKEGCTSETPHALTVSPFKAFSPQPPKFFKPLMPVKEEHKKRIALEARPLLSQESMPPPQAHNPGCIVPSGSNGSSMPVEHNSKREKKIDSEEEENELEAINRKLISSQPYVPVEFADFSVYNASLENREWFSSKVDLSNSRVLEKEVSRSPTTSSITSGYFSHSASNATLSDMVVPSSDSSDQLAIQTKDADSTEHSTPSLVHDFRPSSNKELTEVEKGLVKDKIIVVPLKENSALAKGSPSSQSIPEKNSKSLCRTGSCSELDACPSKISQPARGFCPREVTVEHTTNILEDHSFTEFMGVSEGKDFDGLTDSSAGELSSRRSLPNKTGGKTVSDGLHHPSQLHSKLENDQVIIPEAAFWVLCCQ
Target,log2 fold change [1],log2 fold change [2],log2 fold change [3],log2 fold change [4],log2 fold change (Nexturastat A),log2 fold change (vemurafenib),log2 fold change [5],log2 fold change [6],log2 fold change (givinostat),log2 fold change (barasertib),log2 fold change [7],log2 fold change (volasertib),log2 fold change [8],log2 fold change (epoxomicin),log2 fold change [9],log2 fold change [10],log2 fold change [11],log2 fold change (rosiglitazone),log2 fold change [12],log2 fold change [13]
MAD2L1 (UniProt Q13257),0.019,-0.035,-0.003,0.031,-0.103,0.028,0.031,-0.129,0.02,0.018,-0.058,-0.381 (active),0.016,-0.045,0,-0.038,0.002,0.052,-0.081,-0.166
KIF13A (UniProt Q9H1H9),-0.005,0.021,-0.005,-0.004,0.018,-0.045,0.04,-0.005,-0.021,-0.009,0.007,-0.041,-0.003,0.004,-0.05,-0.068,-0.026,0.068,-0.012,0.039
MED8 isoform 2 (UniProt Q96G25),-0.085,0.038,-0.03,0.089,0.045,0.36 (active),-0.027,0.081,-0.038,-0.059,0.027,0.1,0.046,-0.051,0.009,,-0.075,0.007,0.052,
LNPK (UniProt Q9C0E8),-0.011,0.01,-0.038,0.016,-0.023,-0.042,-0.027,-0.028,-0.018,0.012,0.02,0.024,-0.038,-0.007,-0.032,0.018,-0.042,0.01,0.012,0.059
KRAS isoform 2 (UniProt P01116),-0.034,0.046,-0.023,-0.026,-0.063,-0.03,-0.093,-0.073,0.014,0.003,0.08,0.026,-0.047,0.027,-0.007,-0.073,0,0.038,0.062,0.141
IRAK4 (UniProt Q9NWZ3),0.006,-0.039,0,0.03,0.009,0.041,0.068,-0.003,0.062,0.024,-0.138,-0.299,0.048,0.038,-0.092,-0.033,0.061,0.042,0.029,0.013
IGFBP2 (UniProt P18065),-0.154,0.173,0.201,0.349,0.106,0.262,-0.003,-0.409,0.056,0.012,-0.319,-0.614,-0.167,-0.707,-0.275,0.158,0.003,0.083,0.323,-0.638
IGFBP4 (UniProt P22692),0.044,0.207,0.026,0.003,0.019,0.084,-0.08,-0.193,-0.007,0.013,-0.22,-0.07,-0.092,-0.187,-0.045,0.173,-0.049,0.13,0.023,-0.033
